ChEMBL document CHEMBL3988442, “University of Dundee, Small-Polar-MMV Screening Library” (2021)
For some assays here: Measured potencies and affinities stand elsewhere.

Columns and labels:
Design in all cases: scale not given: direction of the effect not stated beside the values
[1] = target: Protein translocase subunit SecA (Escherichia coli (strain K12)) (UniProt P10408); assay: Assay to Identify E. coli SecA ATPase Inhibitors; assay type: functional; details: 30 µM
[2] = target: T1, Ubiquitin-activating enzyme e1, putative (Leishmania donovani (strain BPK282A1)) (UniProt E9BSI1); assay: Leishmania donovani Ubiquitin Activating Enzyme (LdE1); assay type: functional; details: 30 µM
T1 sequence (whole entry): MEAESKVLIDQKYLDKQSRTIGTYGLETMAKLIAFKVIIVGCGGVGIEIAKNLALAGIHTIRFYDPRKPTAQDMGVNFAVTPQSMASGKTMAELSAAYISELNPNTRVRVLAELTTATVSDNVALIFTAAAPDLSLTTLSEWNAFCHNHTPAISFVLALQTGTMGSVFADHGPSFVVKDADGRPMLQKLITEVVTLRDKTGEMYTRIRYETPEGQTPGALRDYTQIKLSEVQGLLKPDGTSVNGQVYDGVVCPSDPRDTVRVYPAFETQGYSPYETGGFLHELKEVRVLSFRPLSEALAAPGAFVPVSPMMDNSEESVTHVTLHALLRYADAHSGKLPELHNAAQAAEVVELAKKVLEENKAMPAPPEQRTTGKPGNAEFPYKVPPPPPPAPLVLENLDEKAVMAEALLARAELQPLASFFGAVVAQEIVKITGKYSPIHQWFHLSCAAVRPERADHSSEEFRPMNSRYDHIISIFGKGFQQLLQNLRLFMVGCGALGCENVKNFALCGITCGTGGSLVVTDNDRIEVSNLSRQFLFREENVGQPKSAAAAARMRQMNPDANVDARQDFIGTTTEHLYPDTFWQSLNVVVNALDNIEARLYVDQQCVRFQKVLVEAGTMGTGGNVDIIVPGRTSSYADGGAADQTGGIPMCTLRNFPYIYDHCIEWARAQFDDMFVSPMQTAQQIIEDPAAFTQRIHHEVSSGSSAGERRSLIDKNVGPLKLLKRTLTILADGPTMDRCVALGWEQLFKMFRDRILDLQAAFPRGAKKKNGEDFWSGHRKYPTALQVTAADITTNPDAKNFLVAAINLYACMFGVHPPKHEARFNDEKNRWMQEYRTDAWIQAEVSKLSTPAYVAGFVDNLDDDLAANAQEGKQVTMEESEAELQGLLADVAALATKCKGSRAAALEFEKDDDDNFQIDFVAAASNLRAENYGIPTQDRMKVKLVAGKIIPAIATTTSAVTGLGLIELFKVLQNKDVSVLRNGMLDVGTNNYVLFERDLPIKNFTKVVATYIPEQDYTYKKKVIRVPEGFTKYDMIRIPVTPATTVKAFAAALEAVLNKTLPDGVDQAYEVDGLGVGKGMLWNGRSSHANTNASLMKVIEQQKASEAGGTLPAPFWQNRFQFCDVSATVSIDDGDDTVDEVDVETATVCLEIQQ

[3] = target: AMP-activated protein kinase, AMPK (Homo sapiens) (UniProt P54646+O43741+P54619+Q9UGJ0+Q9Y478+Q13131+Q9UGI9); assay: AMP-dependent Kinase enzyme assay. An in vitro enzyme assay that detects ADP turnover that is directly proportional to AMPK activity. This uses naive AMPK that is activated during the assay with MK-8722; assay type: functional; details: 30 µM
[4] = target: Sialic acid-binding Ig-like lectin 9 (Homo sapiens) (UniProt Q9Y336); assay: Hs-Siglec9 ALPHAscreen SOP 20170721; details: 10 µM
Sequence of Sialic acid-binding Ig-like lectin 9 (Homo sapiens) (Q9Y336 whole entry): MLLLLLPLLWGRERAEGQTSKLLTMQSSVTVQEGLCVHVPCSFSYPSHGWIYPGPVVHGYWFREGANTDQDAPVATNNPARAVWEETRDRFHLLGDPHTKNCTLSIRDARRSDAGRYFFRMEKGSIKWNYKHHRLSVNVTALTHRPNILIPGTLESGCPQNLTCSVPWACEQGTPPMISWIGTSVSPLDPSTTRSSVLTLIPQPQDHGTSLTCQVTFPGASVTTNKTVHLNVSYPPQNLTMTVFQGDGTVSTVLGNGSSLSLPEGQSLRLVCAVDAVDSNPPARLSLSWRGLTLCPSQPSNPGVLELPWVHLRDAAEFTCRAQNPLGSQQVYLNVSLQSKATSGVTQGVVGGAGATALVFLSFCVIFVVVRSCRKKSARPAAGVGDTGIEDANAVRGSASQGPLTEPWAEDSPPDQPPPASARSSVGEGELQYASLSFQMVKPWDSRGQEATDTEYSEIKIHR

[5] = system: Trypanosoma cruzi; assay: Trypanosoma cruzi phosphomannomutase and mannose-1-phosphate guanylyltransferase assay; assay type: functional; details: 10 µM
[6] = target: T2, Arginase-2, mitochondrial (Homo sapiens) (UniProt P78540); assay: in vitro enzyme assay to detect the production of urea directly proportional to the activity of Arginase II; assay type: functional; details: 33.3 µM; also: in the data most compounds retested in dose-response had high values
T2 sequence (whole entry): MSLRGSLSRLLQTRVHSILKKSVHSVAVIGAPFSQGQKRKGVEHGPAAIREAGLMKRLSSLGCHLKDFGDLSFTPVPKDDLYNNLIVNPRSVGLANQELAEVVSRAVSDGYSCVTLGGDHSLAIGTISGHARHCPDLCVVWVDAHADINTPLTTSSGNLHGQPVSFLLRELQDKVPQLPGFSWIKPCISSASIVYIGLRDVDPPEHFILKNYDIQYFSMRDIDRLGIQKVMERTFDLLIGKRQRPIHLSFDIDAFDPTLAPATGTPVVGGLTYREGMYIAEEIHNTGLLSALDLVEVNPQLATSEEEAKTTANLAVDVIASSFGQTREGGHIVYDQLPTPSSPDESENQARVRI

[7] = target: T3, Proteasome subunit beta (Trypanosoma cruzi) (UniProt O96673); assay: Trypanosoma cruzi proteasome chymotrypsin-like activity (TcProtChymo) assay.; also: in the data most compounds retested in dose-response had high values; assay type: functional; details: 9.37 µM
T3 sequence (whole entry): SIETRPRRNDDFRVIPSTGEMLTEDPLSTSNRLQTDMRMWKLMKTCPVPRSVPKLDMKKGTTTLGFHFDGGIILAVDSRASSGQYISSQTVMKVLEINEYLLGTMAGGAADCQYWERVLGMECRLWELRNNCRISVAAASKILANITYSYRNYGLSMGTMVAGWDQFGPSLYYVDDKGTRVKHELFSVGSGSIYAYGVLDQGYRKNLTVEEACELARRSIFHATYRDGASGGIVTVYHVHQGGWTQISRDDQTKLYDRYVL

[8] = species on record: Homo sapiens; assay: To identify inhibition of the IFN signalling (Jak-Stat) pathway via expression of an eGFP reporter gene under the control of an IFN-stimulated response element (ISRE) containing MxA promoter.; assay type: functional; details: 30 µM
[9] = target: T4, Tyrosyl-tRNA synthetase, putative (Trypanosoma cruzi (strain CL Brener)) (UniProt Q4DSP6); assay: Trypanosoma cruzi tyrosyl tRNA synthetase (TcYRS) _High Tyrosine SOP; assay type: functional; details: 30 µM; also: in the data most compounds retested in dose-response had high values
T4 sequence (whole entry): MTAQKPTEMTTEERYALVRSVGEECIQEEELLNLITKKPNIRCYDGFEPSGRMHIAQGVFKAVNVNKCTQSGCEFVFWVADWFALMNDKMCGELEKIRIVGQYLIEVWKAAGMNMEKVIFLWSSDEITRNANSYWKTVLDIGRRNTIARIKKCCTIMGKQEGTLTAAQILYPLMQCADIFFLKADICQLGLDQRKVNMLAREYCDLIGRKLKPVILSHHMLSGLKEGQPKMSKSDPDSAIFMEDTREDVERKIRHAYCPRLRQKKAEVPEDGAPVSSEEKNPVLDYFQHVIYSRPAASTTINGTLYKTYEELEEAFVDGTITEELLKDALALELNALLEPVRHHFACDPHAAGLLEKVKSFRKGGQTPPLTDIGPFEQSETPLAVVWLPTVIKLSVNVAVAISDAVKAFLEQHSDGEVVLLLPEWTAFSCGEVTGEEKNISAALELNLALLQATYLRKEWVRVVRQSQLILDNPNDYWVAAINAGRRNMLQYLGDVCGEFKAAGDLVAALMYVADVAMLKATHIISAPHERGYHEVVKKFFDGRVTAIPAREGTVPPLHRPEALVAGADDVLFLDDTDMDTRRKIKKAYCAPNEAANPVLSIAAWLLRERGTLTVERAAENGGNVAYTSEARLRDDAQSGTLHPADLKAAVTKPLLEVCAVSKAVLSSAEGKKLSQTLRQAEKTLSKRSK

[10] = target: T4, Tyrosyl-tRNA synthetase, putative (Trypanosoma cruzi (strain CL Brener)); assay: Trypanosoma cruzi tyrosyl tRNA synthetase (TcYRS) SOP; assay type: functional; details: 30 µM
[11] = target: Chromo domain-containing protein 1 (Saccharomyces cerevisiae (strain ATCC 204508 / S288c) (Baker's yeast)) (UniProt P32657); assay: ScCHD-1 Enzyme Inhibition Assay; assay type: functional; details: 30 µM; also: in the data most compounds retested in dose-response had high values
Sequence of Chromo domain-containing protein 1 (Saccharomyces cerevisiae (strain ATCC 204508 / S288c) (Baker's yeast)) (P32657 whole entry, the tested form may be a part): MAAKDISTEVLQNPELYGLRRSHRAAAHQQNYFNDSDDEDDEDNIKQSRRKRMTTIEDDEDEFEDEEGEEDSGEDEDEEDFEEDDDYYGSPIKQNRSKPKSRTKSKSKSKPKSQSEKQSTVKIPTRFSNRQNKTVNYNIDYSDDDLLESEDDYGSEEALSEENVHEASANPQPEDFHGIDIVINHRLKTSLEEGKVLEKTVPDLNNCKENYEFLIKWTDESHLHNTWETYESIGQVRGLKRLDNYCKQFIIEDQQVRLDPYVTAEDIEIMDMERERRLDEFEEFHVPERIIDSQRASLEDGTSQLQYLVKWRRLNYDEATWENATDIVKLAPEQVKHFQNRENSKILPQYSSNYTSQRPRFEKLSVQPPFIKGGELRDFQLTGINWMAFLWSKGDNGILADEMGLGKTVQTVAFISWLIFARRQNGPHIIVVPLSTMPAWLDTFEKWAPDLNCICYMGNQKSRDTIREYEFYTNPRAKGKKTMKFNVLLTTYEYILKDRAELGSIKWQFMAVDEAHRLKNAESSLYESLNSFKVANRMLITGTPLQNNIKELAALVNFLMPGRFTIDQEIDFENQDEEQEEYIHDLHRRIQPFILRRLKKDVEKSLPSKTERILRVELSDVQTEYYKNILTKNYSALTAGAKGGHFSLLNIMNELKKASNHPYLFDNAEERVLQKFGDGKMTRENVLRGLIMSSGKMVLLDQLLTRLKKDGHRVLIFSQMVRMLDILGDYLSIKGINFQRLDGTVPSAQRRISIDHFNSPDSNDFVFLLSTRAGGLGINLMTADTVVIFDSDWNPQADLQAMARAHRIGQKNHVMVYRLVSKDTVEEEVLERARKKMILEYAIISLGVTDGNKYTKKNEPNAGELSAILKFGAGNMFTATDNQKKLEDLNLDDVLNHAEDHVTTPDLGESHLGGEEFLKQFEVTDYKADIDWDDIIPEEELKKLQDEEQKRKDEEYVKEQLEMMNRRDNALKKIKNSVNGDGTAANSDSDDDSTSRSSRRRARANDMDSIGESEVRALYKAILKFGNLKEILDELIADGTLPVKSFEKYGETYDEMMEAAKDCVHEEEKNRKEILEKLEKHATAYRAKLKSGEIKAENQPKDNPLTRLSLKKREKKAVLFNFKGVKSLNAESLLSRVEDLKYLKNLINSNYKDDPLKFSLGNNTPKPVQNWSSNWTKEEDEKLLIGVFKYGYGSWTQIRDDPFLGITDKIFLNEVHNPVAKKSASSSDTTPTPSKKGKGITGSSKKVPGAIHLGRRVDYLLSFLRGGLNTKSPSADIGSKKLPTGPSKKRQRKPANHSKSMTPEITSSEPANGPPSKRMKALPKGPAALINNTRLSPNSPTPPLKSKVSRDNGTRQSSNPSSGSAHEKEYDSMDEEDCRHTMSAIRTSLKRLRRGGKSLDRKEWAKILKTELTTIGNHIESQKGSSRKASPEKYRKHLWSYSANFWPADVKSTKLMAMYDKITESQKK

Sequence of Protein translocase subunit SecA (Escherichia coli (strain K12)) (P10408 whole entry): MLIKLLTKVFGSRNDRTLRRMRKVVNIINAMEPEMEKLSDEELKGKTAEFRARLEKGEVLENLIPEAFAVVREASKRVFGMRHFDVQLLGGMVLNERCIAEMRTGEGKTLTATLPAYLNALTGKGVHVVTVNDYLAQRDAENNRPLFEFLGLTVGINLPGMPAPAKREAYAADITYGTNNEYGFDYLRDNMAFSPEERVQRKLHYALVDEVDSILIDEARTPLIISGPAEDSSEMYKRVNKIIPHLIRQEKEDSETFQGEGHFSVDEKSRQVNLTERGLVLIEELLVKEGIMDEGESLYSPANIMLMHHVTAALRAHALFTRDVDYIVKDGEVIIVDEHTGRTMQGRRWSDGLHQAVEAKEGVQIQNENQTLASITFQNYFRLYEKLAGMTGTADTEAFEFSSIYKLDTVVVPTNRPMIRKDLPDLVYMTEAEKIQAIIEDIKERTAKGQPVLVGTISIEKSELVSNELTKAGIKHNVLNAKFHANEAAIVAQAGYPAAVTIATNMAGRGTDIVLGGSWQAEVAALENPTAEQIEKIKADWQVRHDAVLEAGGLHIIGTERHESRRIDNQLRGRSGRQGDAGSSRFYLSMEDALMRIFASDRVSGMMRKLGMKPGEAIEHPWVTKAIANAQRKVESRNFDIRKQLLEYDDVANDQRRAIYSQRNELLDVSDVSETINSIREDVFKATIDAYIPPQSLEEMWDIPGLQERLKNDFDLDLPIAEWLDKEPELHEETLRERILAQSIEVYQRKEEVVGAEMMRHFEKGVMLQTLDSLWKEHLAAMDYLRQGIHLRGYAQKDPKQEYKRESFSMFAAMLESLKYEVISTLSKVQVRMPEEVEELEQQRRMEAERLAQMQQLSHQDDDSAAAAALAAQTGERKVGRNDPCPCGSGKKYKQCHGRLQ

| Compound | Percent Effect [1] | Percent Effect [2] | Percent Effect [3] | Percent Effect [4] | Percent Effect [5] | Percent Effect [6] | Percent Effect [7] | Percent Effect [8] | Percent Effect [9] | Percent Effect [10] | Percent Effect [11] |
| --- | --- | --- | --- | --- | --- | --- | --- | --- | --- | --- | --- |
| Cc1ccc(CNS(=O)(=O)CC2=NC(=O)n3cccc3C2=O)cc1 | 0.952% | -9.33% | 7.77% | 4.14% | -1.77% | -4.4% | 7.21% | -19.8% | -2.12% | 0% | 2.54% |
| COCCCC1(CO)CCCN(CCS(C)(=O)=O)C1 (configuration not stated) | -1.54% | 0% | 3.61% | -1.71% | 0% | 1.36% | 2.13% | -0.331% | 2.15% | 5% | 2.4% |
| CN(C)CC(=O)N1CCC2(CC1)CN(c1ccsc1)C(=O)CO2 | -9.33% | 2.67% | 3.11% | -6.49% | -4.33% | -0.233% | 3.96% | 15.6% | 0% | -3.85% | -3.46% |
| O=C(CC1CC1)NCc1cc(=O)n2c(n1)CN(Cc1ccoc1)CCC2 | -2.92% | -11% | -1.08% | 0.919% | 7.34% | -1.2% | 18.9% | 4.85% | 3.12% | 6.17% | -3.77% |
| Cn1cc(C(=O)NCc2cn3c(n2)CN(CC2CCOCC2)CC3)cn1 | -2.09% | 5.41% | 26.2% | -3.62% | -1.95% | 1.67% | 11.9% | 20.1% | 7.92% | 15.8% | -0.801% |
| CCOc1cccc2c1OCC(C(=O)NS(=O)(=O)c1ccc(C)s1)=C2 | -4.93% | -8.11% | -7.07% | 7.91% | -1.98% | 4.01% | 9.01% | 5.57% | -9.36% | -18.5% | -1.03% |
| COc1c(CNCc2ccc(C(=O)N(C)C)cc2)c(C)nn1C | -4.19% | 1.27% | 7.36% | -0.0396% | 2.97% | 1.07% | 8.23% | 27.1% | 3.12% | 7.59% | -4.86% |
| Cc1cc(C)c(CNC(=O)N2CCN(c3ncccn3)CC2)c(=O)[nH]1 | -6.02% | 7.89% | -4.85% | 6.02% | 5.08% | 3.45% | 16.5% | 2.72% | 3.43% | 7.32% | -10.9% |
| Cc1cc(N2CCN(C(=O)c3cc(Cl)c[nH]3)CC2)nc(N)n1 | 0.0114% | 8.22% | -3.11% | 13.8% | 5.36% | -2.4% | 15.3% | 17.5% | 10.4% | 13.6% | -0.523% |
| COc1ccccc1CC(=O)NS(=O)(=O)c1cncc(Br)c1 | -4.15% | 2.6% | 4.69% | -5.24% | -1.87% | 2.13% | 1.35% | 21.7% | -4.85% | -4.88% | -7.14% |
| Cc1nc(C)n(CC2CCCN2CC(=O)NCc2ccco2)n1 (configuration not stated) | -0.786% | 2.74% | 1.19% | 4.18% | 0.979% | -1.36% | 13.8% | 6.45% | 1.07% | -2.5% | -3.99% |
| COCCN1CCC(Cc2cncc(-c3ccc(C(=O)O)cc3)n2)C1 (configuration not stated) | -5.18% | 1.35% | 42.5% | -3.43% | -3.75% | -2.55% | 3.43% | 12.6% | 1.07% | 1.3% | -3.54% |
| Fc1ccc(CN2CCCC(c3nnc(-c4cnccn4)o3)C2)cc1F (configuration not stated) | -9.81% | 14.9% | -1.12% | 9.24% | -0.198% | -3.02% | 12% | 1.34% | 6.45% | 14.3% | -26.6% |
| CC1=Nc2c(c(=O)[nH]n2C(C)C)C(c2ccccc2)S1 (configuration not stated) | -5.22% | 4% | 12.2% | 5.15% | -0.786% | -3.7% | 12% | 32.4% | 22.2% | 28.2% | -3.79% |
| Cc1cnn(CCNCc2cccnc2)c1 | -3.48% | -11.4% | 6.23% | 2.04% | -2.36% | 1.5% | 8.92% | 16.9% | 2.08% | 7.59% | -6.41% |
| COc1ccc2cc(C3CN(C(=O)C4CCOCC4)CCO3)ccc2c1 (configuration not stated) | -3.12% | 2.7% | 1.82% | 0.48% | 1.93% | 2.38% | 9.31% | -4.85% | 4.76% | 12.2% | -2.89% |
| Cc1nnc(N2CC[C@H]3C[C@H](C(=O)N4CCOCC4)O[C@H]3C2)s1 | -2.55% | 0% | 5.32% | 2.05% | 0.0978% | -0.955% | 14.6% | -19.4% | 1.08% | 5.13% | 1.53% |
| CCOCCOc1ccccc1C(=O)N1CCCC(c2ncc[nH]2)C1 (configuration not stated) | -3.41% | 8.22% | 11.4% | 0.341% | 0.979% | 3.64% | 23.2% | 6.64% | 8.6% | 17.5% | -11.5% |
| CCNS(=O)(=O)c1ccc(C)c(C(=O)N(C)Cc2ccco2)c1 | -2.78% | -4.17% | 4.21% | 0.221% | -1.65% | 0.442% | 13% | -0.366% | -27.4% | -2.56% | 2.86% |
| CN(C)c1ncnc2c1CCN(CC1CCOC1)CC2 (configuration not stated) | -2.84% | 8.11% | 4.65% | -0.235% | -3.42% | -2.87% | 18.6% | -8.93% | 3.24% | 15.4% | 0.421% |
| Cc1nc(N2CCN(C)CC2)ncc1C(=O)N1CC(C)(C)C(C)(O)C1 (configuration not stated) | -0.364% | 2.7% | 6.69% | -5.09% | -9.09% | -8.19% | 13% | 11.1% | 0% | -16.1% | 103% |
| Cc1cccc(CN2CC3(CCNCC3)OCC2=O)n1 | -6.42% | 2.7% | 2.52% | -3.05% | 1.37% | -0.833% | 2.11% | 2.26% | 4.95% | 11% | -6.46% |
